These results are taken from PubChem BioAssay AID651661 (Broad Institute, 2012).

Hit rate of the full screen: of about 350,000 compounds, about 2,300 (0.66%) were called active.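 How the source made its calls: active means mean inhibition of at least 50% after viability correction, with every replicate also passing that limit; inconclusive means mean reaches 50% but only one of two replicates passes; inactive means the rest.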 The list comes from a sample in which actives are over-represented; it also holds similar structures and randomly drawn compounds.

In general, inhibition refers to the drop in the measured response relative to a control, in per cent.

This experiment can be described thus: EWS/Fli-driven NR0B1 reporter inhibitors, primary screen, A673 cells, NR0B1 luciferase, luminescence, MLPCN library (AID 651661).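 Further: firefly luciferase signal divided by Alamar Blue viability fluorescence both relative to DMSO.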 The conditions noted are these: viability-normalised, at 12.6 µM, active compounds read high.
`O=C1CN(S(=O)(=O)c2ccccc2)C[C@H]2[C@H](c3ccc(C#CCc4ccccc4)cc3)[C@@H](CO)N12`: the inhibition was -2.75% (inactive). With `C[C@@H]1CCCCO[C@@H](CN(C)C(=O)Nc2ccc3c(c2)OCO3)[C@H](C)CN([C@H](C)CO)C(=O)c2cc(NC(=O)CCCN(C)C)ccc2O1`, the inhibition was -6.47% (inactive). Take `O=C(C[C@@H]1C[C@H]2c3cc(NC(=O)C4CCOCC4)ccc3O[C@H]2[C@@H](CO)O1)NCCN1CCCCC1`: the inhibition was -1.07% (inactive).

As for `COc1ccc(Cn2c(=S)[nH]c3cc(C(=O)N4CCCCC4)ccc3c2=O)cc1`, the inhibition is -2.4% (inactive). On to `COc1ccc(-c2cc(NC(C)=O)c3ncc(-c4cc(OC)c(OC)c(OC)c4)n3c2)cn1`, for which the inhibition was 64.5% (active).

In the case of `CC1(C(=O)NCC2CCOCC2)Cc2c(-c3cccc(C(N)=O)c3)ccnc2O1` (stereo not given), the inhibition was 0.349% (inactive). In the case of `CCOc1ccc(CCN2C(=O)c3cccnc3C2=O)cc1OCC`, the inhibition is 9.92% (inactive).

As for `CCOc1ncccc1C(=O)Nc1ccc2c(c1)OCCO2`, the inhibition was -5.13% (inactive). On to `COc1ccc(NC(=O)Nc2ccc3c(c2)C(=O)N([C@@H](C)CO)C[C@H](C)[C@H](CN(C)Cc2ccc(C(F)(F)F)cc2)OCCCC[C@H](C)O3)cc1`, for which the inhibition was 6.84% (inactive). On to `COc1ccc(-c2cc(NC=O)c3ncc(-c4ccccc4)n3c2)cc1OC`, for which the inhibition is 12.5% (inactive). Consider `Cc1ccc(-c2nn(-c3ccccc3)cc2/C=C2\SC(=S)N(CCCCCC(=O)O)C2=O)o1`, for which the inhibition was -10.8% (inactive).

`COc1ccc2c3c(n(C)c2c1)[C@@H](CO)N(C)CC31CN(S(=O)(=O)c2cccs2)C1`: the inhibition is 3.63% (inactive). Regarding `Cc1ccc(C)c(S(=O)(=O)N2CCN(C(=O)Nc3ccccc3)CC2)c1`, the inhibition is 1.58% (inactive). On to `COCC(=O)Nc1ccc2c(c1)C(=O)N(C)[C@@H]1CC[C@@H](CC(=O)NCC(F)(F)F)O[C@H]1CO2`, for which the inhibition was -7.87% (inactive). Regarding `C[C@H](CO)N1C[C@H](C)[C@@H](CN(C)S(=O)(=O)c2cn(C)cn2)OCCCC[C@H](C)Oc2ccc(NC(=O)Cc3ccccc3)cc2C1=O`, the inhibition was 2.69% (inactive). For the compound `CC(C)NC(=O)N1C[C@@H]2[C@H](c3ccccc31)[C@@H](CO)N2Cc1ccc(Cl)cc1`, the inhibition was 14.5% (inactive).

For `Cc1ccc(-c2nc3ccc(Br)cn3c2Cc2ccccc2C(F)(F)F)cc1`, the inhibition is -71.5% (inactive). For the compound `OCCN1CCN(C(=S)c2ccc(-c3ccccc3)cc2)CC1`, the inhibition is 69% (active).

In the case of `COc1ccc2c3c(n(C)c2c1)[C@H](CO)N(Cc1ccccc1Cl)CC31CN(C(=O)CN(C)C)C1`, the inhibition is 6.01% (inactive). Take `Clc1ccc2nc(-c3ccccc3)nc(C(Cl)Cl)c2c1`: the inhibition was 68.5% (active).

With `C[C@@H]1CN([C@H](C)CO)C(=O)c2cc(NC(=O)Nc3ccccc3)ccc2O[C@@H](C)CCCCO[C@H]1CN(C)Cc1ccc(C(F)(F)F)cc1`, the inhibition is 71.6% (active). On to `CCN(CC)CCCNC(=O)c1cc2c(=O)[nH]c3ccc(C)cc3c2s1`, for which the inhibition was 7.57% (inactive). Turning to `CCC(=O)N1CC2(CN(Cc3ccc(Cl)cc3)C2)c2c([nH]c3cc(OC)ccc23)[C@@H]1CO`, the inhibition was -10.6% (inactive). On to `C[C@H]1CN([C@@H](C)CO)S(=O)(=O)c2ccc(-c3cccc(C#N)c3)cc2O[C@H]1CN(C)C(=O)c1ccccc1`, for which the inhibition was 4.97% (inactive). For `CCS(=O)(=O)N1CC2(CN(C(=O)c3ccc(F)cc3)[C@H](CO)c3c2c2ccc(OC)cc2n3C)C1`, the inhibition is -3.98% (inactive). For `COc1ccc(Nc2ncnc3ccc(Br)cc23)c(OC)c1` the value was 72.3% (active); for `COC(c1ccccc1)(c1ccccc1)C(Oc1nc(C)cc(C)n1)C(=O)O` (stereo not given), 3.9% (inactive).

Take `COC(=O)C(CC#Cc1ccc2c(c1)[C@]1(C(=O)N2)[C@H](c2ccc(O)cc2)N2[C@H](c3ccccc3)[C@H](c3ccccc3)OC(=O)[C@H]2[C@@H]1C(=O)NC[C@H](O)c1ccccc1)C(=O)OC`: the inhibition is -4.53% (inactive).

Consider `COc1ccc(S(=O)(=O)N(C)C[C@H]2Oc3c(NS(=O)(=O)c4cccs4)cccc3C(=O)N([C@H](C)CO)C[C@@H]2C)cc1`, for which the inhibition was 0.582% (inactive). On to `COc1ccc(S(=O)(=O)N2CCCCN3[C@H](C2)[C@H](c2ccc(C4=CCCC4)cc2)[C@@H]3CO)cc1`, for which the inhibition is -9.53% (inactive). Take `CN1CCN(CCCNC(=O)c2ccc(/C=C3\Oc4ccccc4N(Cc4ccc(Cl)cc4)C3=O)cc2)CC1`: the inhibition was 62.2% (active). Consider `Cc1ccccc1S(=O)(=O)Nc1ccc2c(c1)C(=O)N(C)[C@@H]1CC[C@@H](CC(=O)O)O[C@@H]1CO2`, for which the inhibition is 2.06% (inactive).

On to `COc1ccc(-c2nc3c(s2)CCc2onc(-c4ccc(Br)cc4)c2-3)cc1`, for which the inhibition is 24.2% (inactive). Regarding `C[C@@H]1CN([C@@H](C)CO)S(=O)(=O)c2ccc(C#Cc3cccnc3)cc2O[C@@H]1CN(C)C(=O)CN(C)C`, the inhibition is 12.9% (inactive). `CC(C)OC(=O)c1ccc(NCc2cc(O)ccc2O)cc1Cl`: the inhibition is 59.4% (active). For the compound `Cc1ccccc1S(=O)(=O)N1[C@H](CO)[C@@H](c2ccc(-c3ccccc3)cc2)[C@@H]1C#N`, the inhibition was 18.6% (inactive). As for `Cc1noc(C)c1NC(=O)Nc1ccc2c(c1)CC(=O)N([C@@H](C)CO)C[C@@H](C)[C@@H](CN(C)Cc1ccc(Cl)c(Cl)c1)O2`, the inhibition is 64.4% (active). As to `C[C@H](CO)N1C[C@H](C)[C@@H](CN(C)CC2CC2)OCCCC[C@H](C)Oc2ccc(NC(=O)Cc3ccccc3)cc2C1=O`, the inhibition was 32% (inactive). `O=C(C[C@H]1C[C@H]2c3cc(NC(=O)NC4CCCC4)ccc3O[C@H]2[C@H](CO)O1)NCCc1ccccc1`: the inhibition is -0.115% (inactive).

Turning to `Cc1noc(C)c1NC(=O)N(C)C[C@H]1OCCCC[C@@H](C)Oc2ccc(NS(=O)(=O)c3ccc(Cl)cc3)cc2C(=O)N([C@@H](C)CO)C[C@H]1C`, the inhibition was -7.3% (inactive). For `CO[C@H]1CN(C)C(=O)c2ccc(NC(=O)NC(C)C)cc2OC[C@H](C)N(Cc2cncnc2)C[C@@H]1C`, the inhibition was -9.44% (inactive). On to `CO[C@H]1CN(C)C(=O)c2ccc(NC(=O)C3CCC3)cc2OC[C@@H](C)NC[C@H]1C`, for which the inhibition was 10.2% (inactive). For `CCNC(=O)[C@H]1[C@H](CO)[C@H]2Cn3c(ccc(-c4cccc(OC)c4)c3=O)[C@H]2N1Cc1nccs1`, the inhibition was 2.22% (inactive).

Take `O=C(N[C@H]1CC[C@H](CCNS(=O)(=O)c2ccc(F)cc2)O[C@H]1CO)c1cccnc1`: the inhibition is -0.681% (inactive). With `COC(=O)c1cc(C(=O)N(Cc2ccccc2)c2ccccn2)cc([N+](=O)[O-])c1` the figure was 7.71% (inactive).
